From PubChem BioAssay AID2073 (Sanford-Burnham Center for Chemical Genomics, 2009)
“And” between values parts separate entries of the source, which are not always exact repeats. Equal values may be shown once. The campaign covered roughly 290,000 compounds. About 570 (0.2%) were called active. Inconclusive results (about 1%) are left out. The sample holds actives, similar compounds and a random draw of the others, so the mix is not that of the screen. Cut-off read from the data, not from the text of the source: active = inhibition mostly above about 51% (no sharp cut-off); inconclusive = no clear call, values can overlap the other calls; inactive = mostly below about 53%.

Molecular target: Voltage-dependent N-type calcium channel subunit alpha-1B (Homo sapiens) (UniProt Q00975)
Sequence (Q00975 whole entry, looked up): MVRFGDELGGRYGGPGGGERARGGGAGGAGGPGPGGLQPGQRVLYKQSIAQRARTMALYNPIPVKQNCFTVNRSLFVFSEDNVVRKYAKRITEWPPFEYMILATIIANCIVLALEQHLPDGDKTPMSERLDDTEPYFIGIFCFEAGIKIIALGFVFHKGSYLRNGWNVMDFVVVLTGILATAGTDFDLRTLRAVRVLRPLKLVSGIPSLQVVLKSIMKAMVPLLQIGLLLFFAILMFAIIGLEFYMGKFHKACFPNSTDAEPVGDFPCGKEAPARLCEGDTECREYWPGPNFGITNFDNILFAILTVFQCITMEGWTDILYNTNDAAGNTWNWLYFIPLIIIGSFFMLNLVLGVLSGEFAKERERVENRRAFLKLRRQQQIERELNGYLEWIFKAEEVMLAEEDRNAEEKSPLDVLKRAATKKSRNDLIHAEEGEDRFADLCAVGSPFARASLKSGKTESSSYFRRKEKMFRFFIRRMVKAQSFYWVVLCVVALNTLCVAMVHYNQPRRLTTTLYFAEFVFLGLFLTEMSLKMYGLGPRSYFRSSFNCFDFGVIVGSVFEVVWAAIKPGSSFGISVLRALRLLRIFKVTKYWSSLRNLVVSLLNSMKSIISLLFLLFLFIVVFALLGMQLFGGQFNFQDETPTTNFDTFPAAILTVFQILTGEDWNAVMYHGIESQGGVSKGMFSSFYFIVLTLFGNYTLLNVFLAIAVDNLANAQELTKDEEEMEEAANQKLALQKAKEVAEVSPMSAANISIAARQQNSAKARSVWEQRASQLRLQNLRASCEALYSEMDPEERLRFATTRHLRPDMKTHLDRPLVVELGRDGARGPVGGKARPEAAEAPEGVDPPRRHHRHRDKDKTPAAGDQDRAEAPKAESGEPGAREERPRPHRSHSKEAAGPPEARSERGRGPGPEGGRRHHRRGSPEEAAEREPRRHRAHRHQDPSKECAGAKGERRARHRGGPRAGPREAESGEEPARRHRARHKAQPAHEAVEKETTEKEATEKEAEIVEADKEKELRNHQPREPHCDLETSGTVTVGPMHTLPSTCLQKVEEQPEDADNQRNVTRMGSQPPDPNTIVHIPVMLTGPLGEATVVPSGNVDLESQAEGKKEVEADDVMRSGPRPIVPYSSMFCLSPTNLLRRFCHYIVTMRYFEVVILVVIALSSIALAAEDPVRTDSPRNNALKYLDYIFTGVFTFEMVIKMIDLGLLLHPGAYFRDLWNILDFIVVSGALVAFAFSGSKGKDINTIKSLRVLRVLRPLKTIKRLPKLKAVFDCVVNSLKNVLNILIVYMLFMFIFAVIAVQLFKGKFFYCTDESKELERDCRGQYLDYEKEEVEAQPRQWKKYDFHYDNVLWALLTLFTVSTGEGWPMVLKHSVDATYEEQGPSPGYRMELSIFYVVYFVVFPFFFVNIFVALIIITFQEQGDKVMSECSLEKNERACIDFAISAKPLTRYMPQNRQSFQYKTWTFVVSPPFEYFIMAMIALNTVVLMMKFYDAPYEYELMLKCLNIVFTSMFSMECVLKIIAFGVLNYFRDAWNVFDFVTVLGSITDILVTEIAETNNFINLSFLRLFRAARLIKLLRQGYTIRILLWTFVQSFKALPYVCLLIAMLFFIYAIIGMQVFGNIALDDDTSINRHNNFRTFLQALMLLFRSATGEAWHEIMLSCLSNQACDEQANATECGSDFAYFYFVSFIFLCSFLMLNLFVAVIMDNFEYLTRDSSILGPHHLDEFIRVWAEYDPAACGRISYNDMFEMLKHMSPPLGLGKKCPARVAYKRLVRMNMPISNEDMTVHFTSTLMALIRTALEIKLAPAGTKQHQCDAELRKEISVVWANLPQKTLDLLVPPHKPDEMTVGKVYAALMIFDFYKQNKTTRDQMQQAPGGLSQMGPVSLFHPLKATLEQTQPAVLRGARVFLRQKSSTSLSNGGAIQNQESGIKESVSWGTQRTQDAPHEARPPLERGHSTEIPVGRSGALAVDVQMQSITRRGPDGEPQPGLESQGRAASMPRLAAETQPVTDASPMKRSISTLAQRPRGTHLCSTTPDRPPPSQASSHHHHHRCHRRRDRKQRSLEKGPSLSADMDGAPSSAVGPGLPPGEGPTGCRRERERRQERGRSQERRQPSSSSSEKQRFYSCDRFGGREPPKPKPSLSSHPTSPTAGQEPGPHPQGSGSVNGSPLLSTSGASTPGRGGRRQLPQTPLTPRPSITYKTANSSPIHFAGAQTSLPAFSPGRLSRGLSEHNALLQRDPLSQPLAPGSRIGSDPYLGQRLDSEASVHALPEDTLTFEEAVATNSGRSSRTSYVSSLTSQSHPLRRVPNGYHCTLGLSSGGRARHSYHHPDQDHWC
Experiment: inhibitors of Mint1-CaV2.2 protein interaction, biochemical, HTRF (AID 2073)
Conditions: at 20 µM, stronger effect = higher value
[1] = measured here: average of repeat tests

SMILES	inhibition	inhibition [1]
COc1cc(C2CC(=O)N3CN(Cc4ccco4)CSC3=C2C#N)ccc1OCc1ccccc1 (stereo not drawn)	84.8% (active)	
CCCN1CCC(=O)N([C@H](CO)c2ccccc2)CC1	5.6% (inactive)	
Cc1ccc(Cl)cc1N1CCN(C(=O)Cn2ncn3cccc3c2=O)CC1	-1.5% (inactive)	
CCc1ccc(CN2CCC(n3nccc3NC(=O)c3ccc4c(c3)OCO4)CC2)cc1	2.8% (inactive)	
CCCCOc1ccc(Cl)cc1CSc1nnc(C)n1N	-4.8% (inactive)	
Cc1ccc(CSc2nnc(SCC(=O)N/N=C/C=C/c3ccco3)s2)cc1	35.3% (inactive)	
COC(=O)c1c(NC(=O)COC(=O)c2ccc(O)cc2)sc2c1CCCCC2	5.8% (inactive)	
O=c1cc(/N=C/c2coc3cc(Br)ccc3c2=O)[nH]c(=S)[nH]1	14.4% (inactive)	
COC(=O)c1c(NC(=O)COC(=O)c2ccccc2O)sc2c1CCCCC2	-3% (inactive)	
O=C1N=C(N2CCN(c3ccccc3)CC2)S/C1=C/c1ccco1	-5% (inactive)	
O=C(COC(=O)CCC(=O)c1cccs1)NCc1ccco1	57.8% (active)	
CC1(C)Cc2c(c(N3CCCC3)nc3sc4c(N5CCN(CCO)CC5)ncnc4c23)CO1	-8.9% (inactive)	
CNC(=S)N(CCc1ccccc1)Cc1cc2cc(OC)c(OC)cc2[nH]c1=O	65.8% (active)	
CC(C)CCN(C)C1CCN(S(=O)(=O)c2cccc(C(F)(F)F)c2)CC1	12.2% (inactive)	
O=C(/C=C/c1ccccc1)Nc1nc(-c2ccncc2)cs1	54.1% (active)	
CCCCNC(=O)[C@H](CSCc1ccccc1)N1Cc2ccccc2C1=O	0.1% (inactive)	
CCOC(=O)C1(Cc2ccccc2C)CCCN(C(=O)c2ccoc2)C1 (stereo not drawn)	14.3% (inactive)	
CCOc1ccc(S(=O)(=O)NCc2cccnc2)cc1C(C)C	1.4% (inactive)	
CCOC(=O)C1C(=O)NC(SC)=C(C#N)C1c1ccccc1F (stereo not drawn)	-5.1% (inactive)	
Cc1ccc(-n2cccc2/C=C2/C(=N)N3C(=NC2=O)SN=C3S(C)(=O)=O)cc1Cl	29.3% (inactive)	
CCn1cc(C(=O)O)c(=O)c2cc(F)c(N/N=C/c3ccccc3[N+](=O)[O-])cc21	58.8% (active)	
CC(C)CNC(=O)c1ccccc1Oc1ccccc1	3.1% (inactive)	
CC1=CC(=C(C#N)C#N)C=C(C)N1Cc1ccccc1	-8.3% (inactive)	
COCCn1c(SCC(=O)Nc2ccc(NC(C)=O)cc2)nc2ccccc2c1=O	-7.5% (inactive)	

SMILES	inhibition	inhibition [1]
CCCCCCc1nc(C(N)=O)c2[nH]c(=O)n(-c3ccccc3F)c2n1	10.4% (inactive)	
Cc1cc(C2=NNC(=NC3CC3)SC2)c(C)n1Cc1ccco1	26.3% (inactive)	
COc1ccc(/C=C/C(=O)NC(=S)Nc2cc3oc4ccccc4c3cc2OC)cc1	0.7% (inactive)	
C#CCOCCOCCOCCNc1nc(N2CCN(C(=O)[C@H](Cc3cc4ccccc4[nH]3)n3cc([C@@H](N)Cc4ccc(O)cc4)nn3)CC2)nc(N2CCN(C(=O)[C@H](Cc3cc4ccccc4[nH]3)n3cc([C@@H](N)CC(C)C)nn3)CC2)n1	51.5% (active)	
NC(=O)CCC(NS(=O)(=O)c1ccc(Cl)cc1)C(=O)NCc1ccccc1 (stereo not drawn)	-16.2% (inactive)	
Cc1ccc2c(Cl)cc(Cl)c(OCC(=O)NCc3ccco3)c2n1	56.6% (active)	
CSc1cccc(NC(=O)C2CCN(C(=O)c3ccccc3C)CC2)c1	3.1% (inactive)	
CCNc1ccc(Br)cc(C(=O)/C=C/c2ccc(Cl)cc2Cl)c1=O	23.6% (inactive)	
O=C(N/N=C1\CCCc2ccccc21)c1cccc(Br)c1	-12.7% (inactive)	
CN(c1ccccc1)c1ccc(/C=C(\CCC(=O)O)c2nc3ccccc3s2)cc1[N+](=O)[O-]	54.7% (active)	
Cc1ccc2c(c1C)NC(C(=O)O)C1CC=CC21 (stereo not drawn)	42.8% (inactive)	
CC(=O)Nc1ccc(C(=O)Nc2ccc(S(=O)(=O)N3CCOCC3)cc2)cc1	-1.1% (inactive)	
Nc1ccc(-c2nc3ccc([N+](=O)[O-])cc3[nH]2)cc1	13.5% (inactive)	
Oc1c(/C=C/C=C/C=Nc2ccccc2)sc(=S)n1Cc1ccccc1	50.6% (active)	
CNc1ccc(Br)cc(C(=O)/C=C/c2ccc(Cl)cc2Cl)c1=O	52.7% (active)	
O=C(O)/C=C/C(=O)NCc1csc2ccccc12	-5% (inactive)	
Cc1ccc(NC(=O)c2c3c(nc4ccccc24)CCC3)cc1S(=O)(=O)N(C)C	53.6% (inactive)	31.4%
c1cnc(-c2noc(CN3CCN(C4C5CC6CC(C5)CC4C6)CC3)n2)cn1 (stereo not drawn)	-1.9% (inactive)	
Cc1ccc(NC(=O)CN2C(=O)S/C(=C/c3ccc(-c4cccc(C(=O)O)c4)o3)C2=O)cc1	62.3% (active)	
C=CCN=C(NC#N)SCC(=O)NCc1ccccc1	2.2% (inactive)	
N#Cc1c(-c2ccco2)cc(-c2ccccc2)[nH]c1=O	48.2% (inactive)	
O=C1NC(=Nc2ccc(Cl)cc2)/C(=C/c2ccco2)S1	55.3% (active)	
CN(C)CCNc1nc2c(c(=O)[nH]c(=O)n2C)n1CC(O)COc1ccc(Cl)cc1 (stereo not drawn)	-3% (inactive)	
Cc1ccc2c(COC(=O)c3ccc(NC(=O)CC#N)cc3)cc(=O)oc2c1C	57.8% (inactive)	36.4%

SMILES	inhibition	inhibition [1]
COc1ccc(CCNC(=O)CCN2C(=O)[C@@H]3Cc4ccccc4CN3C2=O)cc1	-3.7% (inactive)	
CC(C)O/C(=N\S(=O)(=O)c1ccc(Cl)cc1)c1ccccc1	3.7% (inactive)	
O=C(CCNC(=O)N1CCn2c1nc1ccccc12)NCc1ccccc1	-1.3% (inactive)	
Cc1ccc(-n2ncc3c2CCCC3NC(=O)CCc2c(C)noc2C)cc1C (stereo not drawn)	16.6% (inactive)	
CCOC(=O)c1sc(NC(=O)CN2C(=O)NC3(CC(C)CC(C)(C)C3)C2=O)c(C(=O)OCC)c1C (stereo not drawn)	13.6% (inactive)	
Nc1ccccc1N=c1ssnc1Cl	4.1% (inactive)	
Cc1ccc(N2C(=O)C3C4C=CC(CNC(=S)N5CCN(c6ccccc6)CC5)(O4)C3C2=O)cc1 (stereo not drawn)	45.6% (inactive)	
CCC1Oc2ccc(C)cc2N(CC(=O)N(Cc2cccnc2)Cc2cccc(F)c2)C1=O (stereo not drawn)	-3.3% (inactive)	
OCCNc1nc(-c2ccccc2)c2cc(Cl)ccc2n1	15.1% (inactive)	
COc1ccc(Cn2c3nc4ccccc4nc3c3c(=O)n(Cc4ccco4)c(C)nc32)cc1	18.4% (inactive)	
O=C(Nc1ccc(C2=NCCN2)cc1)c1ccc(C(=O)Nc2ccc(C3=NCCN3)cc2)c(Cl)c1	51.6% (active)	
Cc1oc(-c2ccccc2F)nc1CS(=O)(=O)CC(=O)N1CCCCCC1	-4.2% (inactive)	
CCN1CCN(CCCNC(=O)Cn2nc(C)n3nc(-c4ccccc4)cc3c2=O)CC1	12.1% (inactive)	
COCC(=O)NNC(=O)c1ccccc1OC	-3.5% (inactive)	
CCc1nn2c(=O)cc(COc3ccc(/C=C4\C(=N)N5N=C(CC(C)C)SC5=NC4=O)cc3)nc2s1	24.6% (inactive)	
COc1cccc2[nH]c3ccccc3c(=O)c12	30.8% (inactive)	
Cn1c(=S)[nH]c(=O)c2ncc(=O)[nH]c21	-1.9% (inactive)	
Cc1cc(Cl)cc(Cl)c1OCC(=O)NCc1ccco1	-1.4% (inactive)	
CCC(C)/C(C)=N/NC(=O)CSc1nc2ccccc2[nH]1 (stereo not drawn)	-5.4% (inactive)	
Cc1cc(=O)cc(C)n1-c1ccc(Cl)cc1	7.3% (inactive)	
Cc1ccc(NC(=O)Cn2nnc(C(=O)NCc3ccc4c(c3)OCO4)c2N)cc1	9.7% (inactive)	
CC(C)Oc1ccc(/C=C(\NC(=O)/C=C/c2ccco2)C(=O)NCCc2nc3ccccc3[nH]2)cc1	9.4% (inactive)	
COc1ccccc1N1CCN(C(=O)C2CCN(C(=O)c3cccc(Cl)c3)CC2)CC1	6.4% (inactive)	
O=C(Nc1ccc2oc(-c3ccccc3Cl)nc2c1)c1ncn[nH]1	28.3% (inactive)	

SMILES	inhibition	inhibition [1]
NS(=O)(=O)c1ccc(NCc2c(F)cccc2Cl)cc1	-1.1% (inactive)	
Cc1nnc(NC(=O)Nc2cccc(Cl)c2)s1	-1.9% (inactive)	
Clc1ccccc1-c1nnc2sc(-c3ccc(Br)o3)nn12	-3.6% (inactive)	
O=c1cc2c(=O)oc3cc(O)c(O)oc3c2c(O)c1O	70% (active)	
O=C(Nc1ccc(C2=NCCN2)cc1)c1ccc(Cl)c(C(=O)Nc2ccc(C3=NCCN3)cc2)c1	36.8% (inactive)	
Fc1cccc(Cl)c1CNc1ccc(N2CCCC2)cc1	54% (active)	
COc1cc(C2c3c([nH]c(=O)[nH]c3=O)Nc3ccc4ccccc4c32)cc(OC)c1OC (stereo not drawn)	82.8% (active)	
O=C(O)C1CCC(N2C(=O)c3cccc([N+](=O)[O-])c3C2=O)CC1 (stereo not drawn)	5.9% (inactive)	
O=C(O)CCCCC1SCC2NC(=O)NC21 (stereo not drawn)	8.5% (inactive) and -9.5% (inactive)	
CCOc1ccccc1-c1c2cc(O)c(=O)cc-2oc2cc(O)c(O)cc12	24.8% (inactive)	
CC(=O)Cn1cnc2c(sc3nc(C)cc(C)c32)c1=O	-5.8% (inactive)	
CC(=O)Oc1ccc2c(=O)c(/C=N/c3cc(=O)[nH]c(=S)[nH]3)coc2c1	23.2% (inactive)	
COc1ccc(/C=C2\SC(=N)N(c3nccs3)C2=O)cc1OC	20.5% (inactive)	
O=C(Nc1ccc(S(=O)(=O)Nc2nccs2)cc1)c1cccc(N2C(=O)c3ccccc3C2=O)c1	49.1% (inactive)	
Cc1ccc2c(c1)N(CCCC(=O)NCc1ccc3c(c1)OCO3)C(=O)CO2	9.3% (inactive)	
COc1ccc(C(NC(=O)CC(C)C)c2c(O)ccc3ccccc23)cc1 (stereo not drawn)	15.2% (inactive)	
CC1=NN(c2ccc(C)cc2)C(=O)/C1=C/c1ccc(-c2cc([N+](=O)[O-])ccc2O)o1	44.4% (inactive)	
c1coc(CN=C2NC(=NCc3ccco3)c3ccccc32)c1	18.7% (inactive)	
CCOc1ccc(/C=N/NC(=O)CSc2n[nH]c(=O)[nH]c2=O)cc1OC	-0.5% (inactive)	
COc1ccc(Cl)cc1NC(=O)c1ccc2c(SCC(=O)O)c3c(nc2c1)CCCC3	12.3% (inactive)	
O=C(Nc1ccc2nc(-c3ccco3)c(-c3ccco3)nc2c1)N1CCN(c2ccccn2)CC1	84.9% (active)	
Cc1nc2ccc(NC(=O)N(C(C)C)C(C)C)cc2s1	10.4% (inactive)	
Cc1cc(-c2csc(NC(=O)c3ccc(C#N)cc3)n2)c(C)n1Cc1ccccc1	31.3% (inactive)	
O=C(O)Cn1nnnc1-c1ccc(F)cc1	0% (inactive)	
